Molecules are shown by their SMILES. Inconclusive results are not listed. A number with no mark means an inactive call. The source made the active and inactive calls. Calls follow the shape of the dose curve; as a rule, active = well fitted inhibition curve with a large enough effect; inconclusive = small, poorly fitted or top-dose-only effect; inactive = flat fitted curve, though single readings scatter. Residues, ends and D or L forms follow the SMILES beside them. *: point of attachment. Cbz = O=C(OCc1ccccc1)*

Assay [1] concerns CRL-7250. The experiment in a line: Cytotoxic Profiling of Annotated Libraries Using Quantitative High-Throughput Screening (AID 1296008). Also: potency is read from the fitted curve at half-maximal effect. As to max response: % is scaled to controls: 0 for no effect and ±100 for the full control effect. Particulars: Five cell lines viability, CellTiter-Glo ATP luminescence, 48-72 h; max response: active compounds read low. The gist of the method: (§1)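 Cytotoxicity was measured as CellTiter-Glo ATP luminescence, read after 10 min at room temperature. Compound treatment of the cells lasted 48 or 72 hr at 37 degrees Celsius in a qHTS format.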

The subject of assay [2] is HEK293. The assay is described as above. Particulars: Five cell lines viability, CellTiter-Glo ATP luminescence, 48-72 h; max response: active compounds read low. The method, boiled down:
as §1

In assay [3] the test system is KB-3-1. Described as above. Particulars: Five cell lines viability, CellTiter-Glo ATP luminescence, 48-72 h; max response: active compounds read low. The method, boiled down: as §1
On the technique in general: ATP-based viability assays read luminescence as a measure of living cells.

The subject of assay [4] is HaCat. The assay is described as above. The conditions noted are these: Five cell lines viability, CellTiter-Glo ATP luminescence, 48-72 h; max response: active compounds read low. The method, boiled down:
as §1

In assay [5] the test system is NIH3T3. Described as above. The conditions noted are these: Five cell lines viability, CellTiter-Glo ATP luminescence, 48-72 h; max response: active compounds read low. The gist of the method:
as §1

Assay [6] relates to HACAT. The experiment in a line: qHTS assay to identify novel small-molecules to repurpose for Merkel cell carcinoma treatment (AID 1296009). Particulars: MCC and control cell lines, CellTiter-Glo viability, 72 h; at 44.8 µM (top of the series) unless noted. The gist of the method: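 Cell viability measured by CellTiter-Glo following 72 hr compound treatment at 37 degree celsius, with NPC and MIPE libraries tested in 8- and 11-point concentration series.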
On the technique in general: In qHTS, concentration-response curves come from the screen itself.

Assay [7] concerns TAB109. Briefly: qHTS profiling for inhibitors of Plasmodium falciparum proliferation (AID 504749).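 Also: 0% = DMSO vehicle and full inhibition = artemisinin control.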 Particulars: P. falciparum in erythrocytes, SYBR Green DNA, 72 h; series mostly up to 28.7 µM. The method, boiled down: (§2)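 In a 72 h erythrocytic culture (37 C, humidified, 5% CO2) at 2.5% hematocrit and 0.3% starting parasitemia, compounds were tested; SYBR Green I in detergent lysis buffer stained parasite DNA overnight.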

Assay [8] deals with TAB113. The description is as above. The conditions noted are these: P. falciparum in erythrocytes, SYBR Green DNA, 72 h; series mostly up to 28.7 µM. The method, boiled down:
as §2

The subject of assay [9] is TAB165. Described as above. Particulars: P. falciparum in erythrocytes, SYBR Green DNA, 72 h; series mostly up to 28.7 µM. The method, boiled down:
as §2

Assay [10] deals with W2. Described as above. Particulars: P. falciparum in erythrocytes, SYBR Green DNA, 72 h; series mostly up to 28.7 µM. The gist of the method:
as §2
Also: nearly all actives have a fitted effect of over 60% in size.

With `COc1cc(C=CC(=O)CC(=O)C=Cc2ccc(O)c(OC)c2)ccc1O`, the Potency in assay [1] was 34000 nM (active); in assay [2], 24100 nM (active); in [3], 38.2 µM (active).
For the compound `CC(C)C[C@@H](C=O)NC(=O)[C@H](CC(C)C)NC(=O)[C@H](CC(C)C)NC(=O)OCc1ccccc1` (Cbz-Leu-Leu-Leu-aldehyde), the Potency in assay [1] is 1660 nM (active); in [2] it was 1050 nM (active); in assay [4] it was 3320 nM (active); in [5], 2.96 µM (active).
As for `COC1=C2C[C@@H](C)C[C@H](OC)[C@@H](O)[C@@H](C)C=C(C)[C@H](OC(N)=O)[C@@H](OC)C=CC=C(C)C(=O)NC(=CC1=O)C2=O`, the Potency was 7430 nM (active) in assay [1], 4690 nM (active) in [2], 2.09 µM (active) in assay [3] and 9.35 µM (active) in assay [5].
Consider `CN(CC(=O)N(Cc1ccc(C2CCCCC2)cc1)c1ccc(C(=O)O)c(O)c1)S(=O)(=O)c1c(F)c(F)c(F)c(F)c1F`, for which the outcome in assay [1], in assay [2] and in [5] was inactive. The max response in assay [4] was -3.31%.
Regarding `CCC(C=C[C@@H]1OC(=O)C=C[C@H]1C)=C[C@H](C)CC=CC(C)=C[C@@H](C)C(=O)[C@@H](C)[C@H](O)[C@@H](C)CC(C)=CC(=O)O`, the Potency in assay [1] was 55.3 nM (active); in assay [2], 17.5 nM (active); in assay [4], 110 nM (active); in assay [5], 0.124 µM (active).
For `O=C(O)C[C@H](O)C[C@H](O)C=Cc1c(C2CC2)nc2ccccc2c1-c1ccc(F)cc1`, the Potency in assay [1] was 662 nM (active); in [2], 9350 nM (active); in assay [4], 4690 nM (active); in [5] it was 20.9 µM (active).
In the case of `CC(=O)NC(CS)C(=O)O` (centres undefined), the max response was 1.57% in assay [1], -9.86% in [2], -3.44% in [3] and -5.75% in [5]. For the same compound, the outcome in assay [4] and in assay [6] was inactive.
Consider `CC1=C(C(=O)Nc2cc3cn[nH]c3cc2F)C(c2ccc(Cl)cc2F)N=C(c2ccnc(Cl)c2)N1` (centres undefined), for which the max response in [1] is -26.3%; in assay [4], -46.1%. Further, the Potency in assay [2] was 13200 nM (active); in assay [5], 11.8 µM (active).
In the case of `Cc1cc(Nc2ncc3c(n2)N(C)C(=O)N(c2cc(NC(=O)c4cccc(C(F)(F)F)c4)ccc2C)C3)n(C)n1`, the Potency in assay [1] was 469 nM (active); in assay [2], 418 nM (active); in assay [4], 833 nM (active); in [5] it was 1.32 µM (active).
`Cc1ccc([N+](=O)[O-])cc1S(=O)(=O)N(C)N=Cc1cnc2ccc(Br)cn12`: the Potency in assay [1] is 18.7 nM (active); in assay [2], 23.5 nM (active); in assay [3] it was 0.0209 µM (active); in assay [5] it was 0.0743 µM (active).
For `CCNC(=O)Nc1ccc(-c2nc3c(c(N4CCOC[C@H]4C)n2)CCN(C2COC2)C3)cc1`, the Potency in assay [1] is 296 nM (active); in [2], 743 nM (active); in [3], 1.32 µM (active); in assay [5], 5.9 µM (active).
Take `O=C1NC(=O)C(=Cc2ccc3nccc(-c4ccncc4)c3c2)S1`: the Potency in assay [1] was 52.6 nM (active); in assay [2], 74.3 nM (active); in assay [3] it was 0.148 µM (active); in assay [5], 0.209 µM (active).
With `N#Cc1c(NC(=O)c2cccc3ccccc23)sc2c1CCCC2`, the Potency in assay [1] was 1320 nM (active); in assay [2], 372 nM (active); in assay [3], 0.469 µM (active); in assay [5], 0.332 µM (active). Further, the outcome in assay [4] and in assay [6] was inactive.
Consider `CNC(=O)Nc1ccc(-c2nc(N3CC4CCC(C3)O4)c3cnn(C4CCC5(CC4)OCCO5)c3n2)cc1`, for which the Potency in [1] is 4.7 nM (active); in assay [2] it was 6.6 nM (active); in [5] it was 0.0526 µM (active). In addition, in assay [4], the max response was -19.6%.
For the compound `O=c1[nH]c(=O)n([C@H]2C[C@@H](O)[C@@H](CO)O2)cc1F`, the Potency in assay [1] was 18700 nM (active); in assay [2] it was 52.6 nM (active); in [3] it was 13.2 µM (active); in assay [5], 0.0187 µM (active).
Turning to `CC(=O)C1=C(O)C=C2Oc3c(C(C)=O)c(O)c(C)c(O)c3C2(C)C1=O` (centres undefined), the outcome in assay [1], in assay [2], in assay [4], in assay [3], in assay [5] and in assay [6] was inactive.
As for `Cc1cnc(Nc2ccc(N3CCN(C)CC3)cc2)nc1Nc1cccc(S(=O)(=O)NC(C)(C)C)c1`, the Potency in [1] is 1480 nM (active); in assay [2], 4690 nM (active); in assay [4] it was 296 nM (active); in assay [5] it was 4.18 µM (active).
With `CC[C@H]1OC(=O)[C@H](C)[C@@H](O[C@H]2C[C@@](C)(OC)[C@@H](O)[C@H](C)O2)[C@H](C)[C@@H](O[C@@H]2O[C@@H](C)C[C@H](N(C)C)[C@@H]2O)[C@](C)(O)C[C@@H](C)C(=O)[C@H](C)[C@@H](O)[C@]1(C)O`, the max response in [1] is 0.799%; in assay [2] it was -7.85%; in assay [3] it was 5.08%. In addition, the outcome in assay [4], in assay [5] and in assay [6] was inactive.
On to `Nc1nc2c(c(=O)[nH]1)N(C=O)[C@H](CNc1ccc(C(=O)N[C@@H](CCC(=O)O)C(=O)O)cc1)CN2`, for which the Potency entry in assay [7], in assay [8], in assay [9] and in assay [10] was “inactive” each time. Further, the max response in [1] is -8.32%; in [2], -23.4%; in assay [3], 3.69%. Besides, the compound was called inactive in assay [4], in assay [5] and in assay [6].

Values taken from PubChem BioAssay (NCATS).
